Laboratory results as given in PubChem BioAssay (NCATS).
Inconclusive results are not listed. A number with no mark means an inactive call. Calls of active or inactive are those of the source. The call rests on the fitted dose curve; in most records, active means well fitted cell-killing curve with a large enough effect; inconclusive means small, poorly fitted or top-dose-only effect, or effect the other way; inactive means flat fitted curve, though single readings scatter.

System: JEG-3
Experiment: Primary qHTS to identify gynecologic anti-cancer compounds using libraries of approved drugs and bioactive compounds (AID 1345084); further: nearly all actives have a fitted effect of over 55% in size
Settings: Gynecologic cancer cell panel viability, ATPlite luminescence, 48 h; series mostly up to 57.5 µM; activity change, negative = cytotoxicity: at the top concentration
Excerpt: National Center for Advancing Translational Sciences [NCATS] Assay Overview: Chemotherapeutic drug responses vary from cancer to cancer and from patient to patient. These variations could be caused by a number of factors including patient genomic background, tumor mutations, tumor heterogeneity, and aspects of drug treatment. Chemotherapeutic drug resistance is also a common issue and can lead to ineffective treatment and patient death. Here we have profiled the cell killing effects of thousands of compounds to characterize the responses in three gynecological cancers, identify cancer-selective compounds, and understand the diversity of responses to these compounds from pan-cancer suppressors to single cell line selective compounds. In this assay, we screened a 7,914 compound drug library that included approved drug and bioactive compounds in six ovarian, three cervical, and […] placental cancer cell lines using the ATPlite assay for cell viability. […] The cervical cancer cell lines included HeLa, Ca Ski, and C-33 A. The placental cancer cell lines included JEG-3. HEK 293T cells were used as the control cell line to determine the selectivity index. ATPlite is a luminescence based assay reliant on the conversion of a luciferase substrate to light in the presence of ATP. As a cytotoxic compound will suppress growth and decrease the number of cells, the concentration of ATP will decrease, and less light signal will be detected in the well.
Assay Protocol Summary: 1,000 cells in 4 uL of media were dispensed into white, solid bottom 1536-well plates using a Multidrop Combi (Thermo Scientific). The Assay plates were incubated for 16 hours at 37 C with 5% CO2 in assay plates, followed by the addition of 23 nL of DMSO or drug dissolved in DMSO. Each compound was assayed in five concentrations (0.092, 0.46, 2.3, 11.5, and 57.5 uM), using the automated Wako 1536 Pin Tool workstation and incubated at 37 C with 5% CO2 48 hours. 4 uL of ATPlite, the ATP monitoring reagent, was then added to the each well of the assay plates using the Multidrop Combi reagent dispenser followed by incubation for 15 minutes at room temperature. The resulting luminescence was measured using the ViewLux plate reader.
On the % scale 0 is the no-effect control and ±100 the full control effect; potency means the concentration at half of the fitted maximal effect.

Question: For `O=c1oc2ccccc2c(O)c1C(CC(O)c1ccc(-c2ccc(Br)cc2)cc1)c1ccccc1` (stereo not given), which “activity change, negative = cytotoxicity” value is on record?
Answer: -5.67%

Question: How did the “activity change, negative = cytotoxicity” value turn out when `CC(CCc1ccccc1)NC(C)C(O)c1ccc(O)cc1` (stereo not given) was run?
Answer: 15.6%

Question: `O=C(O)c1ccc2[nH]cc(CCCCN3CC=C(c4ccccc4)CC3)c2c1` was tested. Which “activity change, negative = cytotoxicity” value did it give?
Answer: 3.24%

Question: With `N[C@@H](Cc1ccc(Oc2cc(I)c(O)c(I)c2)c(I)c1)C(=O)O` as the compound, how does the “activity change, negative = cytotoxicity” value read?
Answer: 0.186%

Question: Which “activity change, negative = cytotoxicity” value does the source give for `CCCN1CCC[C@@H]2Cc3[nH]ncc3C[C@H]21` here?
Answer: 5.39%

Question: For `CN1C[C@H](CNC(=O)OCc2ccccc2)C[C@@H]2c3cccc4c3c(cn4C)C[C@H]21`, which “activity change, negative = cytotoxicity” value is on record?
Answer: -28.1%

Question: For `CNC(=O)c1ccc(N2C(=S)N(c3ccc(C#N)c(C(F)(F)F)c3)C(=O)C23CCC3)cc1F`, which “activity change, negative = cytotoxicity” value is on record?
Answer: 10.6%

Question: With `Clc1cccc(N2CCNCC2)c1` as the compound, how does the “activity change, negative = cytotoxicity” value read?
Answer: 4.97%

Question: `CC(C)NCC(O)c1ccccc1Cl` (stereo not given) was tested. Which “activity change, negative = cytotoxicity” value did it give?
Answer: -6.08%

Question: `CO[C@]12CC[C@@]3(C[C@@H]1[C@](C)(O)C(C)(C)C)[C@@H]1Cc4ccc(O)c5c4[C@@]3(CCN1CC1CC1)[C@H]2O5` was tested. Which “activity change, negative = cytotoxicity” value did it give?
Answer: -6.52% [at 116 µM]

Question: How did the “activity change, negative = cytotoxicity” value turn out when `C=CCN1CC[C@]23c4c5ccc(O)c4O[C@H]2C(=O)CC[C@@]3(O)[C@H]1C5` was run?
Answer: 9.17%

Question: How did the “activity change, negative = cytotoxicity” value turn out when `CC(C)(C)NCC(O)c1cc(Cl)c(N)c(Cl)c1` (stereo not given) was run?
Answer: 1.19%

Question: Which “activity change, negative = cytotoxicity” value does the source give for `Clc1ccc(COC(Cn2ccnc2)c2ccc(Cl)cc2Cl)cc1` (stereo not given) here?
Answer: -17.6%

Question: Which “activity change, negative = cytotoxicity” value does the source give for `COc1ccccc1N1CCNCC1` here?
Answer: 3.21%

Question: How did the “activity change, negative = cytotoxicity” value turn out when `NCC(O)c1ccc(O)cc1` (stereo not given) was run?
Answer: 3.2%

Question: For `O=P1(NCCCl)OCCCN1CCCl` (stereo not given), which “activity change, negative = cytotoxicity” value is on record?
Answer: 10.2%

Question: For `CC[N+]1(C)CCCC(OC(=O)C(O)(c2ccccc2)c2ccccc2)C1` (stereo not given), which “activity change, negative = cytotoxicity” value is on record?
Answer: -1.34%

Question: `Cc1ccc(-c2nc3ccc(C)cn3c2CC(=O)N(C)C)cc1` was tested. Which “activity change, negative = cytotoxicity” value did it give?
Answer: -1.99%

Question: How did the “activity change, negative = cytotoxicity” value turn out when `Cc1ccc2c(c1)C1CN(C)CCC1N2` (stereo not given) was run?
Answer: -0.307% [at 25.3 µM]

Question: `N[C@@H]1C[C@H]1c1ccccc1` was tested. Which “activity change, negative = cytotoxicity” value did it give?
Answer: -8.93%

Question: `CCC(COC(=O)c1cc(OC)c(OC)c(OC)c1)(c1ccccc1)N(C)C` (stereo not given) was tested. Which “activity change, negative = cytotoxicity” value did it give?
Answer: -29.2%

Question: For `CC[N+](CC)(CC)CC`, which “activity change, negative = cytotoxicity” value is on record?
Answer: 5.66%

Question: With `CC(O)(CS(=O)(=O)c1ccc(F)cc1)C(=O)Nc1ccc(C#N)c(C(F)(F)F)c1` (stereo not given) as the compound, how does the “activity change, negative = cytotoxicity” value read?
Answer: -18.6%

Question: `CC(=O)[C@H]1CC[C@H]2[C@@H]3CC[C@H]4C[C@H](O)CC[C@]4(C)[C@H]3C(=O)C[C@]12C` was tested. Which “activity change, negative = cytotoxicity” value did it give?
Answer: -4.74%

Question: Which “activity change, negative = cytotoxicity” value does the source give for `C#CCOC(C(=O)OCCN(C)C)(c1ccccc1)c1ccccc1` here?
Answer: -4.19%

Question: `CC(C)=CCOc1c2occc2cc2ccc(=O)oc12` was tested. Which “activity change, negative = cytotoxicity” value did it give?
Answer: 14.5%

Question: With `Clc1ccc(CCC(Cn2ccnc2)Sc2c(Cl)cccc2Cl)cc1` (stereo not given) as the compound, how does the “activity change, negative = cytotoxicity” value read?
Answer: 13.2%

Question: With `Oc1ccc(Cl)cc1Cc1ccccc1` as the compound, how does the Potency read?
Answer: inactive

Question: For `NCCc1cc(O)c(O)cc1O`, which “activity change, negative = cytotoxicity” value is on record?
Answer: -10.2%

Question: How did the Potency turn out when `C[C@@H]1O[C@@H](O[C@H]2C[C@@H](O)[C@]3(CO)[C@H]4[C@H](O)C[C@]5(C)[C@@H](C6=CC(=O)OC6)CC[C@]5(O)[C@@H]4CC[C@]3(O)C2)[C@H](O)[C@H](O)[C@H]1O` was run?
Answer: 355 nM (active)

Question: Which “activity change, negative = cytotoxicity” value does the source give for `C=C1CC[C@@]2(O)[C@H]3Cc4ccc(O)c5c4[C@@]2(CCN3CC2CC2)[C@H]1O5` here?
Answer: 26.7%

Question: Which “activity change, negative = cytotoxicity” value does the source give for `C[C@]12CC[C@H]3[C@@H](CCC4=CC(=O)CC[C@@H]43)[C@@H]1CC[C@@H]2OC(=O)CCc1ccccc1` here?
Answer: -1.92%

Question: For `OCCOc1ccccc1`, which “activity change, negative = cytotoxicity” value is on record?
Answer: -0.301%

Question: For `Oc1ccccc1-c1ccccc1`, which “activity change, negative = cytotoxicity” value is on record?
Answer: 9.63%

Question: How did the “activity change, negative = cytotoxicity” value turn out when `Oc1cc(Cl)ccc1Oc1ccc(Cl)cc1Cl` was run?
Answer: 3.31%

Question: `CC(C)(C)CC(C)(C)c1ccc(O)cc1` was tested. Which Potency did it give?
Answer: inactive

Question: `O=C1NCN(c2ccccc2)C12CCN(CC1COc3ccccc3O1)CC2` (stereo not given) was tested. Which “activity change, negative = cytotoxicity” value did it give?
Answer: 20%

Question: With `CCN(C(C)=O)c1cccc(-c2ccnc3c(C#N)cnn23)c1` as the compound, how does the “activity change, negative = cytotoxicity” value read?
Answer: 12.8%

Question: For `CCN(CC)C(=O)N[C@@H]1C=C2c3cccc4[nH]cc(c34)C[C@@H]2N(C)C1`, which “activity change, negative = cytotoxicity” value is on record?
Answer: 5.1%

Question: With `Cn1cc(C2=C(c3cn(C4CCN(Cc5ccccn5)CC4)c4ccccc34)C(=O)NC2=O)c2ccccc21` as the compound, how does the “activity change, negative = cytotoxicity” value read?
Answer: 23.5%
